Measured values reported in PubChem BioAssay (NCATS).
Inconclusive results are not listed. A call without a number means that no potency is given here. Calls of active or inactive are those of the source. The call rests on the fitted dose curve; in most records, active means well fitted inhibition curve with a large enough effect; inconclusive means small, poorly fitted or top-dose-only effect; inactive means flat fitted curve, though single readings scatter.

These compounds were tested against Phospholipid hydroperoxide glutathione peroxidase GPX4 (Homo sapiens) (UniProt P36969) (assay: Primary qHTS Assay for Inhibitors of Recombinant Selenoprotein Glutathione Peroxidase 4 (GPX4) (AID 1845192; further: nearly all actives have a fitted effect of over 65% in size)). Details: recombinant GPX4, GR-coupled NADPH fluorescence, 15 min; series mostly up to 50 µM.
Outline: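 Steps: GPX4 plus compound, 30 min RT; add GR/GSH/NADPH master mix; start with cumene hydroperoxide; read 340/450 nm fluorescence at 0 and 15 min. Finals were 200 nM GPX4, 1 mM GSH, 0.5 mM CHP, 0.5 mM NADPH, 100 nM GR.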

Phospholipid hydroperoxide glutathione peroxidase GPX4 (Homo sapiens), sequence (P36969 whole entry, looked up): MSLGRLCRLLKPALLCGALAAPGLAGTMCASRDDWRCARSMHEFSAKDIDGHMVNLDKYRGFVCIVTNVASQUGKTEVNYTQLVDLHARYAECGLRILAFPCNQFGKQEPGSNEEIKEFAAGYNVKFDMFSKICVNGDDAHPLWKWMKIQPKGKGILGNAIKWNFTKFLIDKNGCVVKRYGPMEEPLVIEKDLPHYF

Q: How did the Potency turn out when `CC(C)[N+](C)(CCC(C(N)=O)(c1ccccc1)c1ccccc1)C(C)C` was run?
A: inactive

Q: Which Potency does the source give for `Cc1ccc([N+](=O)[O-])[c]2c1[O][Hg]2` here?
A: inactive

Q: How did the Potency turn out when `CC(C)C(Br)C(=O)NC(N)=O` (stereo not given) was run?
A: inactive

Q: Which Potency does the source give for `CC(C)(O)C(Cl)(Cl)Cl` here?
A: inactive

Q: How did the Potency turn out when `Clc1ccc(CO/N=C(\Cn2ccnc2)c2ccc(Cl)cc2Cl)c(Cl)c1` was run?
A: inactive

Q: `Clc1ccc(CSC(Cn2ccnc2)c2ccc(Cl)cc2Cl)cc1` (stereo not given) was tested. Which Potency did it give?
A: inactive

Q: How did the Potency turn out when `N#Cc1nn(-c2c(Cl)cc(C(F)(F)F)cc2Cl)c(N)c1S(=O)C(F)(F)F` (stereo not given) was run?
A: inactive

Q: How did the Potency turn out when `Cc1ccc(N=CN(C)C=Nc2ccc(C)cc2C)c(C)c1` was run?
A: inactive

Q: Which Potency does the source give for `Cc1c(Cl)c(=O)oc2cc(OP(=O)(OCCCl)OCCCl)ccc12` here?
A: inactive

Q: Which Potency does the source give for `O=C(NC(=O)c1c(F)cccc1F)Nc1cc(Cl)c(OC(F)(F)C(F)C(F)(F)F)cc1Cl` (stereo not given) here?
A: inactive

Q: How did the Potency turn out when `COP(=O)(OC)OC=C(Cl)Cl` was run?
A: inactive

Q: For `CN(C)C(=O)Oc1cc(OC(=O)N(C)C)cc(C(O)CNC(C)(C)C)c1` (stereo not given), which Potency is on record?
A: inactive

Q: Which Potency does the source give for `Oc1ccc([C@H]2CNCc3c2ccc(O)c3O)cc1O` here?
A: inactive

Q: Which Potency does the source give for `CC1COC2(c3ccccc3Cl)c3cc(Cl)ccc3NC(=O)CN12` (stereo not given) here?
A: inactive

Q: Which Potency does the source give for `CCC(=O)C(CCN(C)C)(c1ccccc1)c1ccccc1` here?
A: inactive

Q: How did the Potency turn out when `CC1=C2[C@H]3OC(=O)[C@@H](C)[C@@H]3CC[C@@]2(C)C=CC1=O` was run?
A: inactive

Q: How did the Potency turn out when `C[C@]12Cc3nonc3C[C@@H]1CC[C@@H]1[C@@H]2CC[C@@]2(C)[C@H]1CC[C@]2(C)O` was run?
A: inactive

Q: Which Potency does the source give for `CC(C(O)c1ccccc1)N(C)C/C=C/c1ccccc1` (stereo not given) here?
A: inactive

Q: `C[N+]1(C)[C@@H]2CC[C@H]1CC(OC(=O)C(CO)c1ccccc1)C2` (stereo not given in full) was tested. Which Potency did it give?
A: inactive

Q: With `CCN(CC)Cc1nccn1-c1ccc([N+](=O)[O-])cc1C(=O)c1ccccc1Cl` as the compound, how does the Potency read?
A: inactive

Q: With `CCC1(c2cccc(O)c2)CCCCN(C)C1` (stereo not given) as the compound, how does the Potency read?
A: inactive

Q: For `NC(=O)CN1CCCC1=O`, which Potency is on record?
A: inactive

Q: With `CC(CC(C(N)=O)(c1ccccc1)c1ccccc1)N(C)C` (stereo not given) as the compound, how does the Potency read?
A: inactive

Q: `CCOC(=O)C1(c2ccccc2)CCN(CCc2ccc(N)cc2)CC1` was tested. Which Potency did it give?
A: inactive

Q: Which Potency does the source give for `C=CCN1CC[C@]23CCCC[C@H]2[C@H]1Cc1ccc(O)cc13` here?
A: inactive

Q: With `CCCCCCCCC(=O)NCc1ccc(O)c(OC)c1` as the compound, how does the Potency read?
A: inactive

Q: Which Potency does the source give for `CNC(C)Cc1ccccc1OC` (stereo not given) here?
A: inactive

Q: Which Potency does the source give for `O=c1n(Cl)c(=O)n(Cl)c(=O)n1Cl` here?
A: inactive

Q: `Cc1nnc2n1-c1sc(CCC(=O)N3CCOCC3)cc1C(c1ccccc1Cl)=NC2` was tested. Which Potency did it give?
A: inactive

Q: How did the Potency turn out when `C[C@H](N)[C@H](O)c1ccc(O)c(O)c1` was run?
A: inactive

Q: Which Potency does the source give for `O=C1CN2CCOC2(c2ccccc2Cl)c2cc(Cl)ccc2N1` (stereo not given) here?
A: inactive

Q: With `CC(Cc1ccccc1)NCc1ccccc1Cl` (stereo not given) as the compound, how does the Potency read?
A: inactive

Q: For `CN1C2CCC(C)(C)C1CC(OC(=O)C(O)(c1cccs1)c1cccs1)C2` (stereo not given), which Potency is on record?
A: inactive

Q: With `Cc1cccc(Cc2cnc[nH]2)c1C` as the compound, how does the Potency read?
A: inactive

Q: How did the Potency turn out when `COP(=O)(OC)C(O)C(Cl)(Cl)Cl` (stereo not given) was run?
A: inactive
